Test results taken from PubChem BioAssay AID1159580 (chemical genetic matrix, 2015).
Screen size: about 5,500 compounds; about 2,000 (36%) were called active. Roughly 18% stayed inconclusive and do not appear here. This is one part of the list. A number with no mark means an inactive call. Cut-off read from the data, not from the text of the source: active = normalized growth mostly below about 0.91 (no sharp cut-off); inconclusive = no clear call, values can overlap the other calls; inactive = mostly above about 0.92.

Assay: chemical genetic growth profiling, strain panel (AID 1159580);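 note: tested at 20 µM; growth read once vehicle control cultures reached saturation at 30 °C; 1 = growth at the plate median or of vehicle wells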
Conditions: growth OD
[1] = S. cerevisiae deletion strains, locus YBR021W, strain FUR4, stronger effect = lower value
[2] = S. cerevisiae deletion strains, locus YBR229C, strain ROT2, stronger effect = lower value
[3] = S. cerevisiae deletion strains, locus YCL029C, strain bik1, stronger effect = lower value
[4] = S. cerevisiae deletion strains, locus YDL035C, strain GPR1, stronger effect = lower value
[5] = S. cerevisiae deletion strains, locus YDL074C, strain BRE1, stronger effect = lower value
[6] = S. cerevisiae deletion strains, locus YDL101C, strain DUN1, stronger effect = lower value
[7] = S. cerevisiae deletion strains, locus YDL185W, strain tfp1, stronger effect = lower value
[8] = S. cerevisiae deletion strains, locus YDL192W, strain arf1, stronger effect = lower value
[9] = S. cerevisiae deletion strains, locus YDR101C, strain arx1, stronger effect = lower value
[10] = S. cerevisiae deletion strains, locus YDR162C, strain NBP2, stronger effect = lower value
[11] = S. cerevisiae deletion strains, locus YDR318W, strain mcm21, stronger effect = lower value
[12] = S. cerevisiae deletion strains, locus YDR388W, stronger effect = lower value
[13] = S. cerevisiae deletion strains, locus YDR502C, strain sam2, stronger effect = lower value
[14] = S. cerevisiae deletion strains, locus YEL061C, strain CIN8, stronger effect = lower value
[15] = S. cerevisiae deletion strains, locus YER110C, stronger effect = lower value
[16] = S. cerevisiae deletion strains, locus YER155C, strain BEM2, stronger effect = lower value
[17] = S. cerevisiae deletion strains, locus YER167W, strain BCK2, stronger effect = lower value
[18] = S. cerevisiae deletion strains, locus YGL078C, strain dbp3, stronger effect = lower value
[19] = S. cerevisiae deletion strains, locus YGL086W, strain mad1, stronger effect = lower value
[20] = S. cerevisiae deletion strains, locus YGL248W, strain PDE1, stronger effect = lower value
[21] = S. cerevisiae deletion strains, locus YGR135W, strain pre9, stronger effect = lower value
[22] = S. cerevisiae deletion strains, locus YGR229C, strain SMI1, stronger effect = lower value
[23] = S. cerevisiae deletion strains, locus YGR252W, strain gcn5, stronger effect = lower value
[24] = S. cerevisiae deletion strains, locus YHR030C, strain SLT2, stronger effect = lower value
[25] = S. cerevisiae deletion strains, locus YHR079C, strain IRE1 (second series), stronger effect = lower value
[26] = S. cerevisiae deletion strains, locus YHR094C, strain hxt1, stronger effect = lower value
[27] = S. cerevisiae deletion strains, locus YHR129C, strain ARP1, stronger effect = lower value
[28] = S. cerevisiae deletion strains, locus YHR200W, strain rpn10, stronger effect = lower value
[29] = S. cerevisiae deletion strains, locus YIL066C, strain RNR3, stronger effect = lower value
[30] = S. cerevisiae deletion strains, locus YIL073C, strain SPO22, stronger effect = lower value
[31] = S. cerevisiae deletion strains, locus YIL125W, strain kgd1, stronger effect = lower value
[32] = S. cerevisiae deletion strains, locus YIR030C, strain dcg1, stronger effect = lower value
[33] = S. cerevisiae deletion strains, locus YJL095W, strain BCK1, stronger effect = lower value
[34] = S. cerevisiae deletion strains, locus YJL134W, strain LCB3, stronger effect = lower value
[35] = S. cerevisiae deletion strains, locus YJL168C, strain set2, stronger effect = lower value
[36] = S. cerevisiae deletion strains, locus YJL187C, strain SWE1 (second series), stronger effect = lower value
[37] = S. cerevisiae deletion strains, locus YJR043C, strain POL32, stronger effect = lower value
[38] = S. cerevisiae deletion strains, locus YKL009W, strain mrt4, stronger effect = lower value
[39] = S. cerevisiae deletion strains, locus YKL068W, stronger effect = lower value
[40] = S. cerevisiae deletion strains, locus YKL085W, strain MDH1 (second series), stronger effect = lower value
[41] = S. cerevisiae deletion strains, locus YKL085W, strain MDH1, stronger effect = lower value
[42] = S. cerevisiae deletion strains, locus YKL190W, strain CNB1, stronger effect = lower value
[43] = S. cerevisiae deletion strains, locus YKR001C, strain vps1, stronger effect = lower value
[44] = S. cerevisiae deletion strains, locus YLR039C, strain RIC1, stronger effect = lower value
[45] = S. cerevisiae deletion strains, locus YLR058C, strain SHM2, stronger effect = lower value
[46] = S. cerevisiae deletion strains, locus YLR102C, strain apc9, stronger effect = lower value
[47] = S. cerevisiae deletion strains, locus YLR262C, strain YPT6, stronger effect = lower value
[48] = S. cerevisiae deletion strains, locus YLR268W, strain sec22, stronger effect = lower value
[49] = S. cerevisiae deletion strains, locus YLR330W, strain CHS5, stronger effect = lower value
[50] = S. cerevisiae deletion strains, locus YLR342W, strain FKS1 (second series), stronger effect = lower value
[51] = S. cerevisiae deletion strains, locus YLR371W, strain rom2, stronger effect = lower value
[52] = S. cerevisiae deletion strains, locus YLR418C, strain cdc73, stronger effect = lower value
[53] = S. cerevisiae deletion strains, locus YML016C, strain PPZ1, stronger effect = lower value
[54] = S. cerevisiae deletion strains, locus YML032C, strain rad52, stronger effect = lower value
[55] = S. cerevisiae deletion strains, locus YML124C, strain tub3, stronger effect = lower value
[56] = S. cerevisiae deletion strains, locus YMR078C, strain ctf18, stronger effect = lower value
[57] = S. cerevisiae deletion strains, locus YMR223W, strain ubp8, stronger effect = lower value
[58] = S. cerevisiae deletion strains, locus YMR307W, strain GAS1, stronger effect = lower value
[59] = S. cerevisiae deletion strains, locus YNL067W, strain RPL9B, stronger effect = lower value
[60] = S. cerevisiae deletion strains, locus YNL233W, strain BNI4, stronger effect = lower value
[61] = S. cerevisiae deletion strains, locus YNL250W, strain rad50, stronger effect = lower value
[62] = S. cerevisiae deletion strains, locus YNL271C, strain bni1, stronger effect = lower value
[63] = S. cerevisiae deletion strains, locus YNL298W, strain CLA4, stronger effect = lower value
[64] = S. cerevisiae deletion strains, locus YNL307C, strain MCK1, stronger effect = lower value
[65] = S. cerevisiae deletion strains, locus YNL322C, strain KRE1, stronger effect = lower value
[66] = S. cerevisiae deletion strains, locus YNR052C, strain pop2, stronger effect = lower value
[67] = S. cerevisiae deletion strains, locus YOL006C, strain TOP1, stronger effect = lower value
[68] = S. cerevisiae deletion strains, locus YOL012C, strain htz1
[69] = S. cerevisiae deletion strains, locus YOL147C, strain pex11, stronger effect = lower value
[70] = S. cerevisiae deletion strains, locus YOR061W, strain CKA2, stronger effect = lower value
[71] = S. cerevisiae deletion strains, locus YOR069W, strain VPS5, stronger effect = lower value
[72] = S. cerevisiae deletion strains, locus YOR136W, strain idh2, stronger effect = lower value
[73] = S. cerevisiae deletion strains, locus YOR144C, strain elg1, stronger effect = lower value
[74] = S. cerevisiae deletion strains, locus YOR184W, strain ser1, stronger effect = lower value
[75] = S. cerevisiae deletion strains, locus YOR316C, strain cot1, stronger effect = lower value
[76] = S. cerevisiae deletion strains, locus YPR119W, strain clb2, stronger effect = lower value
[77] = S. cerevisiae deletion strains, locus YPR141C, strain kar3, stronger effect = lower value
[78] = S. cerevisiae deletion strains, locus YPR163C, strain tif3, stronger effect = lower value
[79] = S. cerevisiae deletion strains, locus YPR167C, strain met16, stronger effect = lower value
[80] = S. cerevisiae deletion strains, strain wtn01, stronger effect = lower value

NC(N)=NCCC[C@@H](NC(=O)[C@@H](N)Cc1ccc(O)cc1)C(=O)O
normalized growth [1]: 1.01 | normalized growth [2]: 1.01 | normalized growth [3]: 1.01 | normalized growth [4]: 1.02 | normalized growth [5]: 1.01 | normalized growth [6]: 1 | normalized growth (S. cerevisiae deletion strains, locus YDL134C, strain PPH21, stronger effect = lower value): 1.01 | normalized growth [7]: 1.01 | normalized growth [8]: 1.01 | normalized growth [9]: 0.996 | normalized growth (S. cerevisiae deletion strains, locus YDR150W, strain NUM1, stronger effect = lower value): 1.01 | normalized growth [10]: 1 | normalized growth [11]: 1.01 | normalized growth [12]: 1.01 | normalized growth [13]: 1.02 | normalized growth [14]: 1.01 | normalized growth [15]: 1.02 | normalized growth [16]: 1.01 | normalized growth [17]: 1.01 | normalized growth [18]: 1.01 | normalized growth [19]: 1 | normalized growth [20]: 1.01 | normalized growth (S. cerevisiae deletion strains, locus YGR078C, strain PAC10, stronger effect = lower value): 0.996 | normalized growth [21]: 1.01 | normalized growth [22]: 0.997 | normalized growth [23]: 0.99 | normalized growth [24]: 1.01 | normalized growth [25]: 1.01 | normalized growth [26]: 1.01 | normalized growth [27]: 1 | normalized growth [28]: 1.01 | normalized growth [29]: 1.01 | normalized growth [30]: 1.03 | normalized growth [31]: 1.01 | normalized growth [32]: 1.01 | normalized growth [33]: 0.996 | normalized growth [34]: 1.01 | normalized growth [35]: 1.01 | normalized growth [36]: 1.01 | normalized growth [37]: 1.01 | normalized growth [38]: 0.997 | normalized growth [39]: 1.01 | normalized growth [40]: 1.01 | normalized growth [41]: 1.01 | normalized growth [42]: 1.01 | normalized growth [43]: 0.993 | normalized growth [44]: 1.03 | normalized growth [45]: 1.01 | normalized growth [46]: 1.01 | normalized growth [47]: 0.992 | normalized growth [48]: 1.01 | normalized growth [49]: 1.01 | normalized growth [50]: 1.02 | normalized growth [51]: 1.01 | normalized growth [52]: 1.02 | normalized growth [53]: 1 | normalized growth [54]: 1.02 | normalized growth [55]: 1.01 | normalized growth [56]: 1.01 | normalized growth [57]: 1.01 | normalized growth [58]: 0.979 | normalized growth [59]: 1.01 | normalized growth (S. cerevisiae deletion strains, locus YNL153C, strain GIM3, stronger effect = lower value): 0.993 | normalized growth [60]: 1.01 | normalized growth [61]: 0.998 | normalized growth [62]: 1.01 | normalized growth [63]: 1.01 | normalized growth [64]: 1.01 | normalized growth [65]: 1.01 | normalized growth [66]: 1.02 | normalized growth [67]: 1.03 | normalized growth [68]: 1.88 | normalized growth [69]: 1.01 | normalized growth [70]: 1.01 | normalized growth [71]: 1.01 | normalized growth [72]: 1 | normalized growth [73]: 1.01 | normalized growth [74]: 1.01 | normalized growth [75]: 1.01 | normalized growth (S. cerevisiae deletion strains, locus YPL055C, strain LGE1, stronger effect = lower value): 1 | normalized growth [76]: 1.01 | normalized growth [77]: 1.01 | normalized growth [78]: 1.02 | normalized growth [79]: 1.01 | normalized growth [80]: 0.999 | normalized growth (S. cerevisiae strains, strain wild type, stronger effect = lower value): 1

NC(N)=NCCCC(NC(=O)C(N)Cc1ccc(O)cc1)C(=O)O (stereo not drawn)
normalized growth (S. cerevisiae deletion strains, locus YAL013W, strain DEP1, stronger effect = lower value): 1.03 | normalized growth [1]: 1.25 [resistant] (active) | normalized growth [2]: 0.998 | normalized growth [3]: 0.969 | normalized growth [4]: 1.04 | normalized growth [5]: 1.03 | normalized growth [6]: 0.989 | normalized growth [7]: 0.962 | normalized growth [8]: 0.994 | normalized growth [9]: 0.989 | normalized growth [10]: 1.02 | normalized growth [11]: 0.991 | normalized growth [12]: 0.989 | normalized growth [13]: 0.987 | normalized growth [14]: 0.988 | normalized growth [15]: 0.971 | normalized growth [16]: 0.99 | normalized growth [17]: 1.01 | normalized growth [18]: 1 | normalized growth [19]: 0.981 | normalized growth [20]: 0.997 | normalized growth [21]: 1 | normalized growth [22]: 1.05 | normalized growth [23]: 1.23 | normalized growth [24]: 0.994 | normalized growth [25]: 0.968 | normalized growth [26]: 0.985 | normalized growth [27]: 0.99 | normalized growth [28]: 0.981 | normalized growth [29]: 1.01 | normalized growth [30]: 0.924 | normalized growth [31]: 0.995 | normalized growth [32]: 0.996 | normalized growth [33]: 0.988 | normalized growth [34]: 0.992 | normalized growth [35]: 0.989 | normalized growth [36]: 0.99 | normalized growth [37]: 1.08 | normalized growth [38]: 0.938 | normalized growth [39]: 0.968 | normalized growth [40]: 0.988 | normalized growth [41]: 0.988 | normalized growth [42]: 0.993 | normalized growth [43]: 0.982 | normalized growth [44]: 1 | normalized growth [45]: 0.991 | normalized growth [46]: 0.972 | normalized growth [47]: 1 | normalized growth [48]: 0.97 | normalized growth [49]: 0.988 | normalized growth [50]: 1.05 | normalized growth [51]: 0.99 | normalized growth [52]: 1.07 | normalized growth [53]: 0.992 | normalized growth [54]: 0.996 | normalized growth [55]: 0.995 | normalized growth [56]: 0.997 | normalized growth [57]: 1.03 | normalized growth (S. cerevisiae deletion strains, locus YMR263W, strain SAP30, stronger effect = lower value): 0.983 | normalized growth [58]: 1.31 | normalized growth [59]: 0.968 | normalized growth [60]: 1 | normalized growth [61]: 0.951 | normalized growth [62]: 1 | normalized growth [63]: 0.995 | normalized growth [64]: 0.985 | normalized growth [65]: 1 | normalized growth [66]: 0.976 | normalized growth [67]: 1.04 | normalized growth [68]: 1.32 | normalized growth [69]: 0.991 | normalized growth [70]: 0.988 | normalized growth [71]: 0.989 | normalized growth [72]: 0.978 | normalized growth [73]: 0.995 | normalized growth [74]: 0.984 | normalized growth [75]: 0.979 | normalized growth [76]: 0.988 | normalized growth [77]: 0.969 | normalized growth [78]: 1 | normalized growth [79]: 0.997 | normalized growth [80]: 0.964
